The record followed here is the supplement of paper PMC3545927.

For this experiment, the target named is furin, P09958. The experiment is described as follows: furin cleavage Z-score vs untreated control; higher = more cleavage, active = 3.5 or more, inactive = 1 or less, 8 variable residues between constant flanks. In outline: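 Abundance of DNA freed from bead-bound 8-mer peptide–cDNA fusions by purified furin was measured as sequencing read counts after PCR adapter tagging. Cutting ran 7.5, 15 or 30 min in 0.01 ml of 50 mM HEPES pH 7.5 with CaCl2 and NaCl at 1:10 enzyme:substrate. The cleavage Z-score expresses these log counts against furin-free reactions after lowess adjustment and median absolute deviation scaling.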

Some of the results follow. No count for the full screen is at hand.

Sequence of furin, P09958 (P09958 whole entry, the tested form may be a part): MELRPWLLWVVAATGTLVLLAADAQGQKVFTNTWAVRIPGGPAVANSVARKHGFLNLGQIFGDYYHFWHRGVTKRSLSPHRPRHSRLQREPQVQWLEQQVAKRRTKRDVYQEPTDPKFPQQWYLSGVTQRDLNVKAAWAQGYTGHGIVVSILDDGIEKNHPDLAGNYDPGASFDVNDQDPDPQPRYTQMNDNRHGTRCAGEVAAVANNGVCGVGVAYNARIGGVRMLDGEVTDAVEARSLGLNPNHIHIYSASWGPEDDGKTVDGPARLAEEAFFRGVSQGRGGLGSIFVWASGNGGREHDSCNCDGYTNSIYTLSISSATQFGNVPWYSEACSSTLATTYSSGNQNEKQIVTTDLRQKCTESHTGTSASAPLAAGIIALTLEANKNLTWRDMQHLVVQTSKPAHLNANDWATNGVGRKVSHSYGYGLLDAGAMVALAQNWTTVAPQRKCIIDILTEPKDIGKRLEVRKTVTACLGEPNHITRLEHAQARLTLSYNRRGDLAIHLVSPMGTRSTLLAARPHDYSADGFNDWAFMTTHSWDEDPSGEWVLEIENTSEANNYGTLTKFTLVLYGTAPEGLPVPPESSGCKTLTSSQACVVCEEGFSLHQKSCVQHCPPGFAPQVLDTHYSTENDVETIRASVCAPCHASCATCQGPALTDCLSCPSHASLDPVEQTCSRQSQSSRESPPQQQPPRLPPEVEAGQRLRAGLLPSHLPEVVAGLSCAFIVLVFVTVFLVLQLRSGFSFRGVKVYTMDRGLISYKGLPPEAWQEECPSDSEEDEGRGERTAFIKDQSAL

B1: HC1997 (peptide)
chain: CASVCCSMSYAGNASASA
Consider B1, for which the “furin cleavage Z-score” value (7.5 min) was -0.28 (inactive), the “furin cleavage Z-score” value (15 min) was -0.316 (inactive) and the “furin cleavage Z-score” value (30 min) is -0.657 (inactive).

B2: HC2423 (peptide)
chain: CAAREVPCHRAGNASASA
With B2, the “furin cleavage Z-score” value is 0.147 (inactive) (7.5 min), 1.34 (15 min) and 1.67 (30 min).

B3: HC363 (peptide)
chain: CAPGAKQNVQAGNASASA
Take B3: the “furin cleavage Z-score” value was -0.22 (inactive) (7.5 min), -0.957 (inactive) (15 min) and -0.643 (inactive) (30 min).

B4: HC569 (peptide)
chain: CASCGGVVLVAGNASASA
On to B4, for which the “furin cleavage Z-score” value (7.5 min) is -1.44 (inactive), the “furin cleavage Z-score” value (15 min) was -0.138 (inactive) and the “furin cleavage Z-score” value (30 min) is -1.42 (inactive).

B5: FS-326 (peptide)
chain: CAFLSRRRRAAGNASASA
Consider B5, for which the “furin cleavage Z-score” value is, setting by setting: (7.5 min) 8.63 (active); (15 min) 7.91 (active); (30 min) 6.71 (active).

B6: FS-582 (peptide)
chain: CACLSRRRRAAGNASASA
Regarding B6, the “furin cleavage Z-score” value was 9.75 (active) (7.5 min), 10.1 (active) (15 min) and 8.23 (active) (30 min).

B7: FS-798 (peptide)
chain: CAHRSVRRRAAGNASASA
Turning to B7, the “furin cleavage Z-score” value is, setting by setting: (7.5 min) 4.59 (active); (15 min) 5.95 (active); (30 min) 5.68 (active).

B8: HC1138 (peptide)
chain: CAQLLRRLHQAGNASASA
On to B8, for which the “furin cleavage Z-score” value (7.5 min) is -0.809 (inactive), the “furin cleavage Z-score” value (15 min) was 0.744 (inactive) and the “furin cleavage Z-score” value (30 min) was 0.327 (inactive).

B9: FS-1475 (peptide)
chain: CAQLLRRRRAAGNASASA
Consider B9, for which the “furin cleavage Z-score” value reads like this: (7.5 min) 5.21 (active); (15 min) 3.72 (active); (30 min) 3.69 (active).

B10: FS-1613 (peptide)
chain: CASLLRERRAAGNASASA
With B10, the “furin cleavage Z-score” value by setting is: (7.5 min) -0.33 (inactive); (15 min) 1.11; (30 min) 0.57 (inactive).

B11: HC2214 (peptide)
chain: CAEVVTSKWVAGNASASA
For the sequence B11, the “furin cleavage Z-score” value runs as follows: (7.5 min) -0.244 (inactive); (15 min) -0.0853 (inactive); (30 min) -0.758 (inactive).

B12: HC280 (peptide)
chain: CAWVAMTPTVAGNASASA
Consider B12, for which the “furin cleavage Z-score” value reads like this: (7.5 min) -0.409 (inactive); (15 min) 1.35; (30 min) 0.148 (inactive).

B13: HC50 (peptide)
chain: CATTPRSGSWAGNASASA
Consider B13, for which the “furin cleavage Z-score” value is 0.195 (inactive) (7.5 min), -0.703 (inactive) (15 min) and -1.47 (inactive) (30 min).

B14: HC612 (peptide)
chain: CAQASLLKVPAGNASASA
As to B14, the “furin cleavage Z-score” value is -0.764 (inactive) (7.5 min), -0.112 (inactive) (15 min) and 0.0537 (inactive) (30 min).

B15: HC673 (peptide)
chain: CALLAPITAYAGNASASA
With B15, the “furin cleavage Z-score” value reads like this: (7.5 min) -3.12 (inactive); (15 min) -1.42 (inactive); (30 min) -1.58 (inactive).

B16: FS-2237 (peptide)
chain: CARSERSVILAGNASASA
With B16, the “furin cleavage Z-score” value (7.5 min) was -0.162 (inactive), the “furin cleavage Z-score” value (15 min) was 0.495 (inactive) and the “furin cleavage Z-score” value (30 min) was -1.51 (inactive).

B17: FS-538 (peptide)
chain: CAHPQRKRRGAGNASASA
Take B17: the “furin cleavage Z-score” value reads like this: (7.5 min) 8.91 (active); (15 min) 10.4 (active); (30 min) 7.34 (active).

B18: FS-1406 (peptide)
chain: CARSERNRRGAGNASASA
Turning to B18, the “furin cleavage Z-score” value is 12.7 (active) (7.5 min), 13.3 (active) (15 min) and 9.9 (active) (30 min).

B19: FS-931 (peptide)
chain: CAGYFRIRRGAGNASASA
On to B19, for which the “furin cleavage Z-score” value (7.5 min) is 7.65 (active), the “furin cleavage Z-score” value (15 min) was 7.42 (active) and the “furin cleavage Z-score” value (30 min) was 7.31 (active).

B20: FS-1122 (peptide)
chain: CAEVARLRRGAGNASASA
On to B20, for which the “furin cleavage Z-score” value by setting is: (7.5 min) 0.497 (inactive); (15 min) 0.166 (inactive); (30 min) 1.11.

B21: FS-1076 (peptide)
chain: CARVQRLRRGAGNASASA
On to B21, for which the “furin cleavage Z-score” value by setting is: (7.5 min) 6.03 (active); (15 min) 4.67 (active); (30 min) 4.95 (active).

B22: HC1399 (peptide)
chain: CALQVLDSHYAGNASASA
For the sequence B22, the “furin cleavage Z-score” value was 0.634 (inactive) (7.5 min), 0.79 (inactive) (15 min) and -1.28 (inactive) (30 min).

B23: HC1416 (peptide)
chain: CALTPPHSAKAGNASASA
With B23, the “furin cleavage Z-score” value (7.5 min) is 0.524 (inactive), the “furin cleavage Z-score” value (15 min) was 0.481 (inactive) and the “furin cleavage Z-score” value (30 min) was -0.0828 (inactive).

B24: HC2539 (peptide)
chain: CASTPCSPHLAGNASASA
As to B24, the “furin cleavage Z-score” value was 2.23 (7.5 min), -1.13 (inactive) (15 min) and 0.314 (inactive) (30 min).

B25: HC741 (peptide)
chain: CALKGSSGGPAGNASASA
Consider B25, for which the “furin cleavage Z-score” value was -0.0654 (inactive) (7.5 min), -1.8 (inactive) (15 min) and -2.14 (inactive) (30 min).

B26: HC863 (peptide)
chain: CAAKLVALGIAGNASASA
For the sequence B26, the “furin cleavage Z-score” value (7.5 min) is 0.999 (inactive), the “furin cleavage Z-score” value (15 min) is -2.69 (inactive) and the “furin cleavage Z-score” value (30 min) was 0.907 (inactive).

B27: FS-595 (peptide)
chain: CAHLVPVLRGAGNASASA
For the sequence B27, the “furin cleavage Z-score” value runs as follows: (7.5 min) 0.989 (inactive); (15 min) -0.535 (inactive); (30 min) -1.61 (inactive).

B28: FS-634 (peptide)
chain: CAYLNRKRRGAGNASASA
For the sequence B28, the “furin cleavage Z-score” value reads like this: (7.5 min) 9.69 (active); (15 min) 11.9 (active); (30 min) 7.89 (active).

B29: FS-1578 (peptide)
chain: CAVFQRKRRGAGNASASA
With B29, the “furin cleavage Z-score” value runs as follows: (7.5 min) 12.4 (active); (15 min) 12.7 (active); (30 min) 9.42 (active).

B30: FS-3215 (peptide)
chain: CAVFKRDAHGAGNASASA
For the sequence B30, the “furin cleavage Z-score” value was -0.773 (inactive) (7.5 min), -0.315 (inactive) (15 min) and 1.52 (30 min).

B31: FS-1534 (peptide)
chain: CAICSRAARGAGNASASA
Turning to B31, the “furin cleavage Z-score” value is, setting by setting: (7.5 min) -0.759 (inactive); (15 min) 0.0398 (inactive); (30 min) -0.381 (inactive).

B32: FS-1454 (peptide)
chain: CAFPMRGRRGAGNASASA
On to B32, for which the “furin cleavage Z-score” value runs as follows: (7.5 min) -0.221 (inactive); (15 min) -0.337 (inactive); (30 min) 0.17 (inactive).

B33: HC904 (peptide)
chain: CARRGRTGRGAGNASASA
As for B33, the “furin cleavage Z-score” value (7.5 min) was -0.725 (inactive), the “furin cleavage Z-score” value (15 min) was -0.224 (inactive) and the “furin cleavage Z-score” value (30 min) is -0.511 (inactive).

B34: FS-1523 (peptide)
chain: CAFSSRWGRGAGNASASA
Regarding B34, the “furin cleavage Z-score” value is -2.35 (inactive) (7.5 min), 0.914 (inactive) (15 min) and -0.211 (inactive) (30 min).

B35: FS-390 (peptide)
chain: CAYLHRVGRGAGNASASA
On to B35, for which the “furin cleavage Z-score” value (7.5 min) is 3.96 (active), the “furin cleavage Z-score” value (15 min) is 5.69 (active) and the “furin cleavage Z-score” value (30 min) is 4.8 (active).

B36: FS-541 (peptide)
chain: CAIKSRFGRGAGNASASA
Take B36: the “furin cleavage Z-score” value (7.5 min) is 4.29 (active), the “furin cleavage Z-score” value (15 min) is 4.38 (active) and the “furin cleavage Z-score” value (30 min) was 4.05 (active).

B37: HC824 (peptide)
chain: CALGIGTVLDAGNASASA
For B37, the “furin cleavage Z-score” value is -0.583 (inactive) (7.5 min), 0.0553 (inactive) (15 min) and -0.254 (inactive) (30 min).

B38: HC2067 (peptide)
chain: CAVVCCSMFYAGNASASA
On to B38, for which the “furin cleavage Z-score” value (7.5 min) was -1.42 (inactive), the “furin cleavage Z-score” value (15 min) was 0.168 (inactive) and the “furin cleavage Z-score” value (30 min) is -1.67 (inactive).

B39: FS-960 (peptide)
chain: CARYFRKRRGAGNASASA
Turning to B39, the “furin cleavage Z-score” value was 10.2 (active) (7.5 min), 11.6 (active) (15 min) and 9.02 (active) (30 min).

B40: FS-37 (peptide)
chain: CAISYRFPRGAGNASASA
On to B40, for which the “furin cleavage Z-score” value (7.5 min) was 4.87 (active), the “furin cleavage Z-score” value (15 min) is 7.38 (active) and the “furin cleavage Z-score” value (30 min) is 6.94 (active).

B41: FS-671 (peptide)
chain: CAKKERRPRGAGNASASA
Turning to B41, the “furin cleavage Z-score” value is, setting by setting: (7.5 min) 1.59; (15 min) 2.08; (30 min) 0.765 (inactive).

B42: HC447 (peptide)
chain: CAGAGNNTLHAGNASASA
As to B42, the “furin cleavage Z-score” value runs as follows: (7.5 min) -0.871 (inactive); (15 min) 0.802 (inactive); (30 min) -0.559 (inactive).

B43: HC456 (peptide)
chain: CADATYSRCGAGNASASA
Take B43: the “furin cleavage Z-score” value (7.5 min) is 0.156 (inactive), the “furin cleavage Z-score” value (15 min) was determined as 1.42 and the “furin cleavage Z-score” value (30 min) was 0.00204 (inactive).

B44: HC2314 (peptide)
chain: CAKVPCHRPSAGNASASA
In the case of B44, the “furin cleavage Z-score” value (7.5 min) came to 1.64, the “furin cleavage Z-score” value (15 min) is 0.0197 (inactive) and the “furin cleavage Z-score” value (30 min) was 0.762 (inactive).
